Hits are enriched below; roughly 21% of the tested compounds scored in any of these assays.
Shiga toxin inh – Shiga toxin inhibition. Vero cells, Shiga toxin protein synthesis inhibition reporter. inhibition, % at 38.7 µM. hit rate 9.2% among 290,000. AID 2315; in the data active means inhibition mostly above about 28%, no sharp cut-off; inactive means mostly below about 43%; further: 0% is about no effect
Pf growth 96h – P. falciparum growth inhibition at 96 hour, primary screen for plastid delayed-death inhibitors. P. falciparum luciferase reporter growth, 96 h. hit rate 6.9% among 320,000. Potency, µM (titrated, usually from 28.7 µM), for inactives: at the top dose activity change, negative = inhibition, most hits filed as inhibitors; further: potency means the concentration at half of the fitted maximal effect; on the % scale 0 is the no-effect control and ±100 the full control effect
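Erythrocytes infected with luciferase-expressing P. falciparum were dispensed at 2% hematocrit and 0.05% parasitemia (final), then incubated with compounds 96 hours at 37 C in 5% CO2. Luminescence after detection reagent addition reported growth.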
Pf growth 48h – inhibits P. falciparum growth in the first generation, 48 h; AID 504832; hit rate 5.9% among 310,000; P. falciparum luciferase growth in erythrocytes, 48 h; Potency, µM (series often up to 28.7 µM), for inactives: top-dose activity change, negative = inhibition, hits mostly inhibitors; further: potency means the concentration at half of the fitted maximal effect; on the % scale 0 is the no-effect control and ±100 the full control effect
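Luciferase-expressing P. falciparum in infected erythrocytes (2% hematocrit, 0.1% parasitemia final) in RPMI 1640/0.5% Albumax were exposed to compound for 48 hours at 37 C, 5% CO2; growth read as luminescence.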
CHX counter-1 – counter-screen hit for Shiga toxin inhibitors, cycloheximide; cell reporter, cycloheximide protein synthesis inhibition counterscreen; max response, %; hit rate 12% among 300,000; in the data active means max response mostly above about 13%, no sharp cut-off; inactive means mostly below about 14%; further: read at 38.3 µM for the half of the compounds with a filed dose; 0% is about no effect
CHX counter-2 – affects protein synthesis reporter in cycloheximide counter-screen; shares compounds with Shiga toxin inh; Cycloheximide counterscreen, protein synthesis reporter, Shiga toxin assay; Potency, µM (highest dose often 38.3 µM), without a hit: at the top dose activity (activation), most hits filed as activators; hit rate 3% among 510; calls by dose curve; further: potency means the concentration at half of the fitted maximal effect; 0% is about no effect
* = called active by the depositor; ? = inconclusive; / = not tested or not shown; + = active, no number; ! = not confirmed by another sample; [ ] = another dose, or the depositor's remark. Unless noted, the call rests on the fitted dose curve; in most records, active means well fitted inhibition curve with a large enough effect; inconclusive means small, poorly fitted or top-dose-only effect, or another doubt; inactive means no such curve, though single readings can be large or run the other way.

SMILES | Shiga toxin inh | Pf growth 96h | Pf growth 48h | CHX counter-1 | CHX counter-2
Nc1nc(-c2ccc3c(c2)CCC(=O)N3)cs1 | 42* | 67% | 63% | 7 | ?
CCN(C1CCCCC1)S(=O)(=O)c1ccc(S(=O)(=O)NCc2ccncc2)cc1 | 39* | ? | ? | 1 | -4%
O=c1[nH]nc(CNc2ccc(C(F)(F)F)cc2)c2ccccc12 | 29* | 158% | 59% | 15 | ?
O=C(COc1ccc2c3c(c(=O)oc2c1)CCCC3)NCCCn1ccnc1 | -8 | ? | 9% | -3 | /
CSc1nc(C)c2cc(C)oc2n1 | 71* | 0.37µM* | 16% | -3 | -2%
Cc1ncsc1CCC(=O)N1CCCC(Nc2ccc(C(C)C)cc2)C1 (stereo unspecified) | 7 | ? | ? | -1 | /
COC(=O)c1ccc(CNC(=O)c2ccc(OC)c(S(=O)(=O)NC3CCCC3)c2)cc1 | / | -5% | ? | / | /
COc1cccc(-c2nc(CS(=O)CC(=O)NC3CCCCC3)c(C)o2)c1 (stereo unspecified) | 11 | ? | -14% | -2 | /
COCCCn1c(SCC(=O)NC2CCS(=O)(=O)C2)nnc1-c1ccc(Cl)cc1 (stereo unspecified) | / | 23% | 13% | / | /
CC1CCCN(CCSc2ccc(Cl)cc2)C1 (stereo unspecified) | 30* | -20% | 2% | -1 | 0%
Cc1ccc(N2CCN(C(=O)c3ccccc3NC(=O)c3ccccc3C(=O)O)CC2)cc1 | 39* | 13% | 34% | 3 | -1%
Cc1ccc(N(CC(=O)NCc2ccco2)C(=O)CCC(=O)Nc2nccs2)c(C)c1 | 27* | 18% | -24% | 9 | -1%
Cc1nn(-c2ccccc2)c(Cl)c1C(=O)NCc1ccccc1F | 17 | ? | ? | 7 | /
COc1ccc(C(=O)Nc2ccc3c(c2)nc(CN2CCCC2)n3C)cc1 | -5 | 8% | 8% | 6 | /
O=C(O)Cn1nnc(-c2ccc(OCc3ccccc3Cl)cc2)n1 | 40* | 16% | -10%[0.00184 µM] | -1 | 3%
CCOC(=O)/C(C#N)=C/c1cc2cc(C)c(C)cc2nc1Cl | 0 | 53% | 30% | 3 | /
Cc1ccc([N+](=O)[O-])cc1NC(=O)CSc1nncn1-c1ccccn1 | 98* | 108% | 8% | -3 | -2%
COc1ccc(Cl)cc1NC(=O)CSc1nnc(C2CC2)n1C | -9 | 1% | -1% | -1 | /
CCOC(=O)N1CCN(C(=O)CCC(=O)c2ccc(OCC)cc2)CC1 | 41* | -9% | -10% | 1 | -1%
O=[N+]([O-])c1ccc2c(c1)nc1n2CCCCC1 | 22 | 14% | 30% | 15 | /
COc1cc(C(=O)O)cc(NC(=O)c2cccs2)c1OC | -7 | -24% | 42% | -2 | /
CCOc1ccc(N(CC(=O)NCc2ccc3c(c2)OCO3)C(=O)c2csnn2)cc1 | 37* | -10% | -10% | 4 | 1%
Cc1oncc1-c1csc(-c2ccccc2Cl)n1 | 121* | 105% | 19% | 9 | ?
COc1ccccc1C(=O)Nc1ccc(N2CCN(C(C)=O)CC2)cc1 | 53* | 8% | -3% | 2 | -2%
Cc1cc(C(=O)Nc2ccccc2N2CCCCC2)no1 | -4 | -3% | 4% | 1 | /
SMILES | Shiga toxin inh | Pf growth 96h | Pf growth 48h | CHX counter-1 | CHX counter-2
CCOc1ccc2nc(NC(=O)CN3CCN(c4ccccn4)CC3)sc2c1 | 56* | ? | ? | 14 | 4%
Cc1cc(/C=N/NC(N)=S)c(C)n1-c1ccc(Br)cc1 | -8 | 20% | ? | 8 | /
Cc1ccc(NC(=O)CN(C)C(=O)CNC(=O)c2sc3ccccc3c2Cl)cc1 | / | 22% | 14% | / | /
CCOC(=O)c1c(-c2ccco2)csc1NC(=O)COC(=O)c1cnc(C)cn1 | / | 0% | 1% | / | /
Cc1nnc(NC(=O)CSc2ccc(-c3ccc(Cl)cc3)nn2)s1 | 30* | 24% | 35% | 12 | 0%
Cc1ccc(O)c(NC(=O)c2cc(C)no2)c1 | 38* | 55% | 24% | 1 | 6%
COc1ccc(/C=C/c2nnc(NC(=O)CSc3ccc(Cl)cc3)s2)cc1 | 37* | -10% | 19% | 8 | ?
O=C(NCc1ccccn1)C(=O)Nc1nc(C23CC4CC(CC(C4)C2)C3)cs1 | -11 | 17% | -2% | -3 | /
CCN(CC)C(=O)/C=C/c1ccc(OC)c(S(=O)(=O)N2CCCCC2)c1 | -2 | 10% | -24% | 2 | /
COC(=O)c1c(NC(=O)C2CCCCC2)sc2c1CC(C)(C)NC2(C)C | -5 | 86% | 15% | -3 | /
C/C(=N\OCC(=O)OCC(=O)NCc1ccccc1)c1ccc2c(c1)OCO2 | / | 0% | 14% | / | /
O=C(O)Cc1ccc2oc(-c3ccccn3)nc2c1 | 38* | 23% | -1% | 13 | ?
Cc1oc(C(C)(C)C)cc1C(=O)NCC(=O)NCC(=O)O | 50* | -4% | ? | 2 | -3%
O=C(Nc1ccc(O)cc1)/C(=C\C=C\c1ccccc1)NC(=O)c1ccccc1 | 30* | 36% | 6% | 3 | 1%
O=S(=O)(Cc1ccc(Cl)cc1)N1CCN(c2ncccn2)CC1 | 20 | 46% | 37% | -2 | /
COc1cc2[nH]c(=O)n(CCC(=O)N3CCc4ccccc4C3)c(=O)c2cc1OC | -16 | 16% | / | 7 | /
Cc1ccc(CSC(Nc2ccc(F)cc2)=C(C#N)C#N)cc1 | 21* | ? | ? | 1 | 0%
CCc1ccccc1NC(=S)N(Cc1ccc(C(=O)O)cc1)Cc1ccc(OC)c(OC)c1 | 19 | ? | ? | 7 | /
Cc1ccc(CSc2nnc(CCCCCNC(=O)OC(C)(C)C)o2)cc1 | 25* | -20% | ? | -3 | -1%
Cc1ccc2c(c1C)NC(C(=O)O)C1CC=CC21 (stereo unspecified) | 110*! | / | ? | 5 | -2%
O=C(Nc1ccc(Cl)cc1)C1CCN(C(=O)c2cccs2)CC1 | 104* | 6% | 5% | -3 | -5%
O=C(CSc1nnc(Cc2ccccc2)c(=O)[nH]1)Nc1ccccc1 | / | 14% | 5% | / | /
Cc1ccc(OCC(=O)N/N=C/C=C/c2ccco2)cc1C | -10 | 81% | 6% | 2 | /
COCCNC(=O)c1csc(Nc2cccc3ccccc23)n1 | 6 | ? | ? | 6 | /
Cc1ccc(C(=O)CSc2nn3c(=O)c(C(C)(C)C)nnc3s2)cc1 | 10 | ? | -4% | 5 | /
CNC(=O)c1cccn(Cc2ccc(C(F)(F)F)cc2)c1=O | 26* | 11% | 0% | 6 | -3%
CCn1c2ccccc2c2cc(NC(=O)c3cccc([N+](=O)[O-])c3)ccc21 | 61* | 41% | ? | 9 | -3%
CCOc1ccc(N(CC(=O)N2CCCC2)S(=O)(=O)c2ccc(F)cc2)cc1 | -2 | 1% | -11% | -5 | /
COc1ccc(CN(CC(=O)NCc2ccccc2)C(=O)CCC(=O)Nc2nccs2)cc1 | -2 | 36% | -19% | 1 | /
Nc1ccc(C(=O)NC2CCSc3ccccc32)cc1[N+](=O)[O-] (stereo unspecified) | 28* | ? | -14% | 18 | ?

Source: PubChem BioAssay (National Center for Advancing Translational Sciences (NCATS))
